Assay results published in PubChem BioAssay AID1159580 (chemical genetic matrix, 2015).
About 2,000 (36%) of roughly 5,500 compounds were called active. Not shown: some 18% with an inconclusive outcome. This is one part of the list. Unmarked numbers belong to inactive results. Cut-off read from the data, not from the text of the source: active = normalized growth mostly below about 0.91 (no sharp cut-off); inconclusive = no clear call, values can overlap the other calls; inactive = mostly above about 0.92.

Experiment: chemical genetic growth profiling, strain panel (AID 1159580);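 note: tested at 20 µM; growth read once vehicle control cultures reached saturation at 30 °C; 1 = growth at the plate median or of vehicle wells; lower values mean less growth of the strain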
Settings: growth OD
[1] = S. cerevisiae deletion strains, locus YAL013W, strain DEP1, stronger effect = lower value
[2] = S. cerevisiae deletion strains, locus YBR229C, strain ROT2, stronger effect = lower value
[3] = S. cerevisiae deletion strains, locus YDL101C, strain DUN1, stronger effect = lower value
[4] = S. cerevisiae deletion strains, locus YDL134C, strain PPH21, stronger effect = lower value
[5] = S. cerevisiae deletion strains, locus YDR150W, strain NUM1, stronger effect = lower value
[6] = S. cerevisiae deletion strains, locus YEL061C, strain CIN8, stronger effect = lower value
[7] = S. cerevisiae deletion strains, locus YGR078C, strain PAC10, stronger effect = lower value
[8] = S. cerevisiae deletion strains, locus YHR030C, strain SLT2, stronger effect = lower value
[9] = S. cerevisiae deletion strains, locus YHR087W, strain rtc3, stronger effect = lower value
[10] = S. cerevisiae deletion strains, locus YJR043C, strain POL32, stronger effect = lower value
[11] = S. cerevisiae deletion strains, locus YJR075W, strain HOC1, stronger effect = lower value
[12] = S. cerevisiae deletion strains, locus YKL190W, strain CNB1, stronger effect = lower value
[13] = S. cerevisiae deletion strains, locus YLR039C, strain RIC1, stronger effect = lower value
[14] = S. cerevisiae deletion strains, locus YLR058C, strain SHM2 (second series), stronger effect = lower value
[15] = S. cerevisiae deletion strains, locus YLR085C, strain ARP6, stronger effect = lower value
[16] = S. cerevisiae deletion strains, locus YLR262C, strain YPT6, stronger effect = lower value
[17] = S. cerevisiae deletion strains, locus YML094W, strain GIM5, stronger effect = lower value
[18] = S. cerevisiae deletion strains, locus YMR219W, strain ESC1, stronger effect = lower value
[19] = S. cerevisiae deletion strains, locus YMR263W, strain SAP30, stronger effect = lower value
[20] = S. cerevisiae deletion strains, locus YNL153C, strain GIM3, stronger effect = lower value
[21] = S. cerevisiae deletion strains, locus YNL298W, strain CLA4 (second series), stronger effect = lower value
[22] = S. cerevisiae deletion strains, locus YNL322C, strain KRE1, stronger effect = lower value
[23] = S. cerevisiae deletion strains, locus YNR030W, strain Alg12, stronger effect = lower value
[24] = S. cerevisiae deletion strains, locus YPL055C, strain LGE1, stronger effect = lower value
[25] = S. cerevisiae deletion strains, locus YPL241C, strain CIN2, stronger effect = lower value
[26] = S. cerevisiae deletion strains, locus YPR135W, strain CTF4, stronger effect = lower value

SMILES: CSC(=NS(=O)(=O)c1ccccc1)SC
- normalized growth [1]: 0.985
- normalized growth [2]: 0.979
- normalized growth [3]: 0.98
- normalized growth [4]: 1.01
- normalized growth [5]: 0.938
- normalized growth [6]: 1.03
- normalized growth [7]: 0.985
- normalized growth [8]: 0.83
- normalized growth [9]: 1.02
- normalized growth (S. cerevisiae deletion strains, locus YJL187C, strain SWE1, stronger effect = lower value): 1
- normalized growth [10]: 0.96
- normalized growth [11]: 0.977
- normalized growth [12]: 1
- normalized growth [13]: 0.595 (active)
- normalized growth [14]: 0.987
- normalized growth [15]: 0.901
- normalized growth [16]: 0.513 (active)
- normalized growth [17]: 0.921
- normalized growth [18]: 0.995
- normalized growth [19]: 0.974
- normalized growth [20]: 1
- normalized growth [21]: 1.02
- normalized growth [22]: 0.971
- normalized growth [23]: 0.989
- normalized growth [24]: 0.978
- normalized growth [25]: 0.945
- normalized growth [26]: 0.941

SMILES: COc1ccc(C(C)=O)cc1CSC(=NS(=O)(=O)c1ccccc1)Nc1cccc(F)c1
- normalized growth [1]: 1.01
- normalized growth [2]: 0.993
- normalized growth [3]: 0.988
- normalized growth [4]: 0.994
- normalized growth [5]: 0.913
- normalized growth [6]: 0.974
- normalized growth [7]: 1.02
- normalized growth [8]: 0.944
- normalized growth [9]: 0.981
- normalized growth [10]: 1.01
- normalized growth [11]: 0.981
- normalized growth [12]: 0.984
- normalized growth [13]: 0.876
- normalized growth [14]: 1
- normalized growth [15]: 0.921
- normalized growth [16]: 0.915
- normalized growth [17]: 0.973
- normalized growth [18]: 0.999
- normalized growth [19]: 0.998
- normalized growth (S. cerevisiae deletion strains, locus YMR307W, strain GAS1, stronger effect = lower value): 0.737
- normalized growth [20]: 1.03
- normalized growth [21]: 0.963
- normalized growth [22]: 0.98
- normalized growth [23]: 0.952
- normalized growth [24]: 1.02
- normalized growth [25]: 0.983
- normalized growth [26]: 1.03
- normalized growth (S. cerevisiae strains, strain wild type, stronger effect = lower value): 0.988
